The values below come from PubChem BioAssay (NCI).

SMILES strings stand for the structures. Compounds without any hit were thinned out: in the full panel of roughly 83,000, 20% have a hit.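 48-hour exposure, single concentration, 96-well plates; percent growth endpoint where 0 means no net growth. Active: below 10.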 A number with no mark means an inactive call. Calls of active or inactive are those of the source.

This assay has as its system T-47D breast. Kind of assay: NCI-60 one-dose screen, 48 h (100 = growth as untreated, 0 = no growth, -100 = all killed). The conditions noted are these: 10 µM. The method, then:
Growth inhibition of the T-47D human tumor cell line is measured as a screen for anti-cancer activity. Cells are grown in 96 well plates and exposed to the test compound for 48 hours. Compounds are tested at a single concentration, which is 10^-5 M for most compounds. The reported endpoint is percent growth (GI% or GIPRCNT), where numbers from 0 - 100% represent growth inhibition, and numbers from -100% - 0 represent cell death. For example, a value of 40 represents 60% growth inhibition. A value of 0 means no net growth occurred over the course of the experiment. A value of -40 indicates 40% of cells at the beginning of the experiment died by the end of the experiment. A value of -100 means all cells are dead at the end of the experiment.
NCI-60 Human Tumor Cell Lines Screen was performed using the standard one-dose NCI protocol, which is described in more detail at https://dtp.cancer.gov/discovery_development/nci-60/default.htm.
Compounds with GIPRCNT values below 10 were considered active. Activity score was based on GIPRCNT using the following formula: […]
Score is 0 for GIPRCNT values of 100 or above, 50 for GIPRCNT values of 0, and 100 for GIPRCNT values of -100.
For `Clc1ccc2c(c1)C(N1CCNCC1)=Nc1ccccc1O2`, the growth was 35.2%.

For `O=C1CC(=O)N(C(=O)c2nn(-c3ccc(Cl)cc3)cc2O)N1`, the growth is 23.4%.

Consider `COc1cc2c(Nc3ccc(S(N)(=O)=O)cc3)ncnc2c(OC)c1OC`, for which the growth was 97%. Turning to `COc1cc(N)c2ncccc2c1SC`, the growth was 93.1%. In the case of `NC1=CC(=O)C(=O)c2cccnc21`, the growth is 97.9%.

As to `COc1cccc(N=Nc2cccc(OC)c2)c1`, the growth was 70.2%. Regarding `COc1ccc(-c2nnc(SCC(=O)Nc3ccc(C(=O)/C=C/c4ccccc4)cc3)n2-c2ccccc2)cc1OC`, the growth was 72.9%. On to `COc1ccc(N=Nc2cc(OC)c(OC)c(OC)c2)cc1`, for which the growth is 58.8%. With `C=CCn1c(SCC(=O)Nc2ccc(C(=O)/C=C/c3ccc(OC)cc3)cc2)nnc1-c1ccc(OC)c(OC)c1`, the growth was 58.3%.

As for `NC(CSC(c1ccccc1)(c1ccccc1)c1cccc2ccccc12)C(=O)O` (stereo not given), the growth is 103%. For `COc1ccc(-c2csc(NC(=O)c3ccc(Cc4n[nH]c(=O)c5cccnc45)cc3)n2)cc1`, the growth was 68.8%. `COc1cc(/C=C/c2cc(/C=C/c3ccc(O)c(OC)c3)n(C(=O)Nc3ccccc3Cl)n2)ccc1O`: the growth was 4.55% (active). The figure for `OC[C@H]1OC([S-])[C@H](O)[C@@H](O)[C@@H]1O.[Au+]` (stereo not given in full) is 85.5%; for `CCC(CC)n1c(C)cc(=O)n1C(CC)CC` it is 105%; for `CC(C)(C)OC(=O)CN1CCc2c(sc3ncnc(N/N=C/c4ccccc4Br)c23)C1` it is 47.3%.

With `COc1ccc(-c2nn(-c3cccc(Cl)c3)cc2-c2cc(-c3ccccc3)nc(N)n2)cc1`, the growth was 46.5%. For the molecule `S=C(NCc1ccccc1)NCc1ccccc1`, the growth is 94.6%. Take `O=C1/C=C/[C@@H](O)[C@@H]2C[C@@H](O)C[C@H]2/C=C/CCC[C@H](CCc2ccc(NC(=S)Nc3ccc4c(c3)C(=O)OC43c4ccc(O)cc4Oc4cc(O)ccc43)cc2)O1`: the growth is 21.2%. On to `Fc1ccc(C(c2ccc(F)cc2)C(Cl)Cl)cc1`, for which the growth was 110%.

`O=C1C=C(Nc2cccc(Br)c2)c2ccccc2C1=O`: the growth is 102%. With `COc1cc2cc(Oc3ccc(NC(=O)Nc4cccc(C(F)(F)F)c4)cc3)c(C)nc2cc1OC`, the growth is 27.8%. In the case of `O=C(Cn1cc(CO)nn1)Nc1nc2ccccc2s1`, the growth was 110%. The figure for `CCN(CC)c1ccc(/C=C2\SC(=O)C(Nc3nnc(-c4cccnc4SCc4ccccc4)o3)C2=O)cc1` (stereo not given) is 50.3%. For the molecule `Nc1cc(Br)c(-c2nn3c(CCC(=O)c4nc5ccccc5[nH]4)nnc3s2)c(Br)c1`, the growth was 88%.

Regarding `C=C/C(C)=C/C[C@]1(C)[C@H](C)[C@@H](OC(=O)CCC)[C@H](O)[C@@]23C(=C[C@H](OC)C[C@@H]12)[C@@H](OC(=O)CCC)O[C@H]3OC(C)=O`, the growth was -40% (active). Turning to `CCOC(=O)/C(=C(\C)N)C1CC(=O)NC1=O` (stereo not given), the growth is 110%. Consider `C=CCN(CC=C)C(=O)[C@H](CC)[C@@H]1CC[C@@H](C)[C@@H]([C@H](C)[C@@H](O)[C@@H](C)C(=O)[C@H](CC)C2O[C@]3(C=CC(=O)[C@]4(CC[C@@](C)([C@H]5CC[C@](O)(CC)[C@H](C)O5)O4)O3)[C@H](C)C[C@@H]2C)O1` (stereo not given in full), for which the growth was 18.2%. With `C/C(=N\O)c1ccc(NC(=O)CSc2nnc(-c3ccccc3)n2-c2ccccc2)cc1`, the growth was 79.6%. With `Cc1ccc(NCCNCC(C)(C)O)c2c(=O)c3ccc(Cl)cc3sc12`, the growth is 27.4%. In the case of `COC(=O)c1cc2oc(/C=C3/SC(=S)N(N)C3=O)cc2n1Cc1ccccc1`, the growth is 75.6%.

In the case of `Oc1cccc(-c2nc3sccn3c2-c2ccncn2)c1`, the growth was 108%. In the case of `CCn1c(SCc2ccc(C)cc2)nnc1-c1nn(-c2ccc(Cl)cc2Cl)c(-c2ccc(Cl)cc2)c1C`, the growth was -8.15% (active). The same measure for `COc1ccc(-c2n[nH]nc2-c2cc(OC)c(OC)c(OC)c2)cc1`: 21.9%; for `C[n+]1c2ccccc2nc2ccccc21`: 1.26% (active); for `O=C(CCCNC(=O)c1nc(-c2ccccc2)n(-c2ccccc2)n1)NO`: 94%. The figure for `CC[C@@H](C(=O)[C@@H](C)[C@@H](O)[C@H](C)[C@@H]1O[C@@H]([C@@H](CC)C(=O)N(CC)CC)CC[C@@H]1C)C1O[C@]2(C=CC(=O)[C@]3(CC[C@@](C)([C@H]4CC[C@](O)(CC)[C@H](C)O4)O3)O2)[C@H](C)C[C@@H]1C` (stereo not given in full) is 16.2%.

On to `COc1ccc2c(c1)C(CC(=O)NN)CCC2` (stereo not given), for which the growth is 105%.

Take `Cc1noc(C)c1CSc1ccccc1C(=O)N1CCN(c2cccc(C(F)(F)F)c2)CC1`: the growth is 49.2%. For `C#CCOc1c(OC)cc(C(=O)/C(C)=C/c2cccc(N=[N+]=[N-])c2)cc1OC`, the growth was 44.3%. Take `CCn1c2ccc(O)cc2c2c(C)c3c[n+](C)ccc3c(C)c21`: the growth is -6.62% (active).
